Shown is part of a subset that was picked to be rich in hits.
Vaccinia pol inh: vaccinia E9 polymerase processive synthesis inhibition | in vitro processive DNA synthesis, absorbance read-out; hits give low values | normalized absorbance, % (no concentration beside the values) | actives 0.94% (n = 46,000) | AID 493162; in the data active = normalized absorbance mostly below about 85%, no sharp cut-off; inactive = mostly above about 86%
Active calls of the source: *.

For Nc1nc(-c2ccc(S(=O)(=O)N3CCOCC3)cc2)cs1 the results were Vaccinia pol inh 116.
C=CCOc1ccccc1CNc1ncn[nH]1 was read as Vaccinia pol inh 84.
Screening COC(=O)c1c2c(n3ccccc13)C(=O)c1ccccc1C2=O returned Vaccinia pol inh 62*.
CC(C)(C)N=Cc1nc(-c2ccccc2)oc1O was read as Vaccinia pol inh 90.
For CCC(CO)NCC(O)Cn1c2ccccc2c2ccccc21 (stereo unspecified) the results were Vaccinia pol inh 80*.
CC1CC(C)(C)NC(=S)N1CCCC(=O)N1CCN(c2ccccc2)CC1 (stereo unspecified) was read as Vaccinia pol inh 101.
For C=CCn1c(=O)sc2ccccc2c1=O the results were Vaccinia pol inh 88.
Cc1nc2c3ccccc3nc(NN3C(=O)CCC3=O)n2n1 was read as Vaccinia pol inh 102.
Oc1c(Cl)cc(Cl)cc1Sc1cc(Cl)cc(Cl)c1O was read as Vaccinia pol inh 60*.
Screening Cc1ccc(CN2C(=O)/C(=C/C(=O)NCCc3ccccc3)Sc3ccccc32)cc1 returned Vaccinia pol inh 97.
Cc1cc2ccccc2nc1-c1ccc(F)cc1 was read as Vaccinia pol inh 119.
Screening COc1ccc(-c2cc(=Nc3ccc(O)cc3)c3cc(C)ccc3o2)cc1 returned Vaccinia pol inh 54*.
Screening CN(C)c1ccc(C(N2CCOCC2)P(=O)(c2ccccc2)c2ccccc2)cc1 (stereo unspecified) returned Vaccinia pol inh 101.
`Cn1nnnc1SCC1=C(C(=O)O)N2C(=O)C(NC(=O)C(OC=O)c3ccccc3)C2SC1` (stereo unspecified) gave Vaccinia pol inh 99.
`O=C1Nc2ccccc2/C1=C\C1=Cc2ccccc2OC1` gave Vaccinia pol inh 92.
For O=C(CCCCl)Nc1ncnc2c1cnn2-c1ccccc1 the results were Vaccinia pol inh 104.
`COC(=O)c1ccccc1C(=O)c1ccccc1` gave Vaccinia pol inh 92.
O=C1S/C(=C/c2ccccc2)C(=O)N1CCOc1ccccc1 was read as Vaccinia pol inh 90.
For NC(CSCc1oc(-c2ccccc2)cc1C(=O)O)C(=O)O (stereo unspecified) the results were Vaccinia pol inh 77*.
For C=CCNS(=O)(=O)c1cccs1 the results were Vaccinia pol inh 93.
c1cc[n+](C[n+]2ccccc2)cc1 was read as Vaccinia pol inh 103.
CC(C)[C@@H]1NC(=O)[C@H](Cc2ccccc2)NC(=O)[C@@H](CC(=O)O)NC(=O)CNC(=O)[C@H](CCCN=C(N)N)NC1=O was read as Vaccinia pol inh 101.
Screening COc1ccc(OC)c(N=c2cc(-c3ccc4c(c3)OCO4)oc3ccccc23)c1 returned Vaccinia pol inh 96.
O=C(COc1ccc(Br)cc1)OC1CCS(=O)(=O)C1 (stereo unspecified) was read as Vaccinia pol inh 101.
For CCOC(=O)CSc1nc2c([nH]c3ccccc32)c(=O)n1-c1ccc(F)cc1 the results were Vaccinia pol inh 100.
`CC(=O)Nc1ccccc1OCC(=O)N(C(C)C)C(C)C` gave Vaccinia pol inh 100.
For NC(CSCc1ccccc1Cl)C(=O)O (stereo unspecified) the results were Vaccinia pol inh 99.
Screening O=C(c1cccc(S(=O)(=O)Nc2cccc(Cl)c2)c1)N1CCCCC1 returned Vaccinia pol inh 99.
Screening CCCC(C(=O)O)N1C(=O)/C(=C/c2ccc(C)cc2)SC1=S (stereo unspecified) returned Vaccinia pol inh 96.
Screening CCOC(=O)C1CCCN(C(=O)CSc2ccc3ccccc3c2)C1 (stereo unspecified) returned Vaccinia pol inh 94.
`O=C(c1[nH]c2ccccc2c1-c1ccccc1)N1CCOCC1` gave Vaccinia pol inh 106.
`CSC1=NC(=O)/C(=C\c2cccc3ccccc23)S1` gave Vaccinia pol inh 73*.
